Compound activity (PubChem BioAssay)
Shown is part of a subset that was picked to be rich in hits.
ST2 inh: inhibitors of human ST2 (IL1RL1) binding to IL-33, primary screen, biochemical, AlphaLISA; inhibition, % for hits at 17 µM; AlphaLISA ST2-Fc/biotin-IL-33 interaction, 1 h; AID 1259354, 2018; Interleukin-1 receptor-like 1 (Homo sapiens), Q01638; hit rate 2.3% among 78,000; in the data active = inhibition above about 30%
Target sequence (Q01638 whole entry, looked up): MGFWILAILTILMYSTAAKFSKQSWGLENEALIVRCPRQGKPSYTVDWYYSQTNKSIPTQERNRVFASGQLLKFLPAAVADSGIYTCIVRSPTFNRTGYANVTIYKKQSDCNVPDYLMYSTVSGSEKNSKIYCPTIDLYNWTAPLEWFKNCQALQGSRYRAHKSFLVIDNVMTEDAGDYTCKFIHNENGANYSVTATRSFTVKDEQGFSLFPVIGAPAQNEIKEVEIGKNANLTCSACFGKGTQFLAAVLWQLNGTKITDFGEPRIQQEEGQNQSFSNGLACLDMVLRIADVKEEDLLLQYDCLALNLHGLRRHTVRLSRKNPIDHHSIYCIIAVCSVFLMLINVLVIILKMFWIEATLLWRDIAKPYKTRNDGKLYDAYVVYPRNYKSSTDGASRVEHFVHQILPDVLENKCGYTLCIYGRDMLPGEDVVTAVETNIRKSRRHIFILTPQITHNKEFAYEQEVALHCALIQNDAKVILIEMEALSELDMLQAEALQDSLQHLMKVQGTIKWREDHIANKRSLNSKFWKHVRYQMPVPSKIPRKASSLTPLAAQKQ
Numbers without * were called inactive; i = inactive.

SMILES	ST2 inh
COc1ccc(Nc2ncnc(N)c2[N+](=O)[O-])cc1OC	i
Cc1ccc(C2C(C#N)=C(N)SC(N)=C2C#N)o1	32.0%*
O=C(O)c1cc(-c2cc(C(=O)O)c3ccccc3n2)nc2ccccc12	i
COc1cc(/C=C2\C=C(c3ccc(Cl)cc3)OC2=O)cc(I)c1OC	i
Cc1ccc(-n2c(SCC(=O)Nc3cc(C)ccc3C)nc3c(c2=O)SCC3)cc1	i
O=S(=O)(c1ccccc1)c1nc(-c2ccc(Cl)cc2)oc1NCc1ccco1	i
COC(=O)c1cccc(NC(=S)N[C@H]2CO[C@H]3[C@@H]2OC[C@H]3OC(=O)NC2CCCCC2)c1	i
COc1ccc(OC)c(NS(=O)(=O)c2ccc(NS(=O)(=O)c3ccc(F)cc3)cc2)c1	i
COc1ccc(Nc2cc(C)nc(Nc3ccc(NC(=O)c4ccc(OC)cc4)cc3)n2)cc1	32.0%*
Cc1ccc(Nc2cc(C)nc(Nc3ccc(NC(=O)c4ccc(C(C)(C)C)cc4)cc3)n2)cc1	i
C=CCn1c2ccccc2n2c(C(=O)OC)c(C)nc12	i
COc1ccc(OC)c(Nc2cc(C)nc3c(C)cccc23)c1	i
CCSc1nc(-c2ccccc2)ccc1C#N	i
Nc1ccc(-c2nc3ccccc3[nH]2)cc1	i
CCCCS(=O)(=O)/C=C\C=C\S(=O)(=O)CCCC	i
Cc1c(C)n2c3c(cccc13)CCC2	52.0%*
Cc1ccc(NS(=O)(=O)c2ccc(F)cc2)c(C)c1	i
COc1cccc2cc(C(=O)Nc3ccc(Cl)cc3Cl)c(=N)oc12	i
Cc1cccc(NC(=O)/C(C#N)=C/c2cc(C)n(-c3ccc(F)cc3)c2C)c1	i
CC(=O)c1cccc(NC(=O)O[C@@H]2CO[C@H]3[C@@H]2OC[C@@H]3NC(=S)Nc2ccccc2)c1	i
COc1ccc(OCc2nc(C#N)c(NCCN3CCOCC3)o2)cc1	i
COc1ccc(-c2nc3cc(C)ccc3o2)cc1NC(=O)c1ccco1	i
Cc1cc(N(C)C)nc(Nc2ccc(NC(=O)c3c(F)cccc3F)cc2)n1	i
NC(=O)c1ccc(N2CCN(Cc3cccc(-n4cccn4)c3)CC2)nc1	i
CN(C)c1ccc(/C=C2/C(=O)c3ccc(C(=O)O)cc3C2=O)cc1	i
SMILES	ST2 inh
N#C/C(=C\c1ccco1)c1nc(-c2ccc(Br)cc2)cs1	32.0%*
CCOc1ccc2oc(-c3ccccc3)c(C(=O)O)c2c1	i
O=C(CNS(=O)(=O)c1cccs1)NCc1ccc(Cl)cc1	i
CC(C)c1ccc(NC(=O)CN(c2cccc(Cl)c2Cl)S(C)(=O)=O)cc1	i
Cc1nn(-c2ccccn2)c2c1C(=O)/C(=C\Nc1ccccc1Cl)CC2	31.0%*
O=[N+]([O-])c1ccc(N2CCN(S(=O)(=O)c3ccc(Cl)cc3)CC2)cc1	35.0%*
Cc1ccc(C2=N/C(=C\c3ccccc3)C(=O)O2)cc1[N+](=O)[O-]	i
O=C(Nc1nc2c(cc3c4c(cccc42)CC3)s1)c1ccc(S(=O)(=O)N2CCCC2)cc1	i
CCOc1ccc2sc(C=NCc3ccco3)c(O)c2c1	31.0%*
O=c1oc(/C=C/c2cccs2)nc2sc3c(c12)CCCC3	i
CN(C)c1ccc(-c2nnnn2[C@H]2CO[C@H]3[C@@H]2OC[C@@H]3NC(=O)NC2CCCCC2)cc1	i
O=C1c2ccc([N+](=O)[O-])cc2C(=O)N1CN1CCCCC1	i
CCOC(=O)C(Cc1ccc(F)cc1)SC#N (stereo not drawn)	i
O=c1c2ccccc2n(Cc2cc(=O)n3ccccc3n2)c(=O)n1Cc1ccccc1	i
Cc1ccc(-c2cc(C(F)F)nc(N3CCCCC3)n2)cc1	i
O=C1C(Nc2ccc(O)cc2)=CC(=NS(=O)(=O)c2ccc(Cl)cc2)c2ccccc21	87.0%*
COc1ccc(C2Oc3c(Br)cc(Br)cc3C=C2[N+](=O)[O-])cc1OC (stereo not drawn)	56.0%*
COc1ccc(C2SCCN2S(=O)(=O)c2cccc(C)c2)cc1 (stereo not drawn)	i
O=C1C=C(c2ccccc2)C[C@H](c2cccs2)[C@H]1n1nnc([N+](=O)[O-])n1	33.0%*
CCCC(=O)Nc1ccc(Nc2nc(C)cc(Nc3ccc(OC)cc3)n2)cc1	i
COc1ccccc1/C=C1\N=C(c2cc([N+](=O)[O-])cc([N+](=O)[O-])c2)OC1=O	i
O=C(COc1ccc(Cl)cc1)N1CCN=C1SCc1ccccc1	i
COCCn1c(CCCC(=O)NCc2cccnc2)nc2cccnc21	i
CCN(Cc1ccccc1)S(=O)(=O)c1cccc2cccnc12	i
Cc1cccc(NS(=O)(=O)c2cccc3nonc23)c1C	i
SMILES	ST2 inh
COC(=O)[C@@H]1Cc2ncn(Cc3ccc(Cl)cc3)c2CN1C(=O)COc1ccccc1	i
COc1cc(/C=C2\C(=O)N(c3cccc(Cl)c3)N=C2C)cc(OC)c1OC	i
CNC(=O)CN1C(=O)/C(=C\c2ccc(C(F)(F)F)cc2)Sc2ccccc21	i
O=c1cc(C(F)F)oc2ccc([N+](=O)[O-])cc12	i
Cc1ccc(C(=O)Cn2c(C)csc2=Nc2ccccc2)cc1	41.0%*
CC1c2cccn2CCN1C(=O)c1cc(CN2CCC(O)CC2)on1 (stereo not drawn)	i
COc1cc(C2=N/C(=C\C=C\c3ccccc3)C(=O)O2)cc(OC)c1OC	30.0%*
COc1ccc(C(=O)NCCC(=O)O)cc1	i
CN(C)c1ccc(NC(=O)Nc2ccc3nc(-c4ccccn4)c(-c4ccccn4)nc3c2)cc1	i
Cc1cc(C2CCC2)nc(N[C@@H]2C[C@@H](CO)N(C)C2)n1	i
CC(Cn1cccn1)C(=O)Nc1cccc(NC(=O)Cc2ccccc2)c1 (stereo not drawn)	i
FC(F)(F)c1ccc2nnc(-c3ccc(Cl)cc3Cl)n2c1	i
CC(C)(C)C(=O)Nc1nccs1	i
CC(=O)N[C@H]1CC[C@]2(C)CC[C@@H]([C@H](C)C(=O)N3CCCCC3)[C@H](O)[C@H]2[C@@H]1C	i
CCOC(=O)c1[nH]c2ccccc2c1NC(=O)C1c2ccccc2OC2C=CC=CC21 (stereo not drawn)	i
O=[N+]([O-])c1ccccc1-c1ccc(/C=C/c2ccncc2)o1	49.0%*
Cc1ccc(NCN2C(=O)c3ccccc3C2=O)c(C)c1	i
CN1C(N)=NC(=O)/C1=C/c1ccc(Br)s1	i
Cc1ccc2c(c1)c(Cn1cc(-c3sccc3C)nn1)nn2C	i
O=C(Nc1nc(-c2ccccc2)cs1)c1ccccc1	i
O=C(C1CCOCC1)N1CCOC(CCCc2ccccc2)C1 (stereo not drawn)	i
O=C(Nc1ccc(Br)cc1)c1cccc(S(=O)(=O)Nc2ccccn2)c1	42.0%*
